Experiment [1] deals with Glucocorticoid receptor (Homo sapiens) (UniProt P04150). Nature of the experiment: ATG_GR_TRANS: Attagene TRANS-FACTORIAL HepG2 Assay for human Glucocorticoid Receptor (GR) (AID 2282978; active = hit-call score of the fitted dose curve at least 0.9, where 1 is the maximum;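 note: activators score as hits since higher reporter transcript over DMSO is fitted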). The note with it: HepG2 Attagene TRANS GR reporter, mRNA transcription. The procedure, abridged: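 Fluorescent capillary-electrophoresis quantitation of reporter mRNA is the readout, taken 24 h after dosing human HepG2 cells carrying transiently transfected GAL4-UAS reporter units activated by chimeric NR-GAL4 fusions; activity scored as induction over DMSO.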
Chain of Glucocorticoid receptor (Homo sapiens) (P04150 whole entry, looked up, the tested form may be a part): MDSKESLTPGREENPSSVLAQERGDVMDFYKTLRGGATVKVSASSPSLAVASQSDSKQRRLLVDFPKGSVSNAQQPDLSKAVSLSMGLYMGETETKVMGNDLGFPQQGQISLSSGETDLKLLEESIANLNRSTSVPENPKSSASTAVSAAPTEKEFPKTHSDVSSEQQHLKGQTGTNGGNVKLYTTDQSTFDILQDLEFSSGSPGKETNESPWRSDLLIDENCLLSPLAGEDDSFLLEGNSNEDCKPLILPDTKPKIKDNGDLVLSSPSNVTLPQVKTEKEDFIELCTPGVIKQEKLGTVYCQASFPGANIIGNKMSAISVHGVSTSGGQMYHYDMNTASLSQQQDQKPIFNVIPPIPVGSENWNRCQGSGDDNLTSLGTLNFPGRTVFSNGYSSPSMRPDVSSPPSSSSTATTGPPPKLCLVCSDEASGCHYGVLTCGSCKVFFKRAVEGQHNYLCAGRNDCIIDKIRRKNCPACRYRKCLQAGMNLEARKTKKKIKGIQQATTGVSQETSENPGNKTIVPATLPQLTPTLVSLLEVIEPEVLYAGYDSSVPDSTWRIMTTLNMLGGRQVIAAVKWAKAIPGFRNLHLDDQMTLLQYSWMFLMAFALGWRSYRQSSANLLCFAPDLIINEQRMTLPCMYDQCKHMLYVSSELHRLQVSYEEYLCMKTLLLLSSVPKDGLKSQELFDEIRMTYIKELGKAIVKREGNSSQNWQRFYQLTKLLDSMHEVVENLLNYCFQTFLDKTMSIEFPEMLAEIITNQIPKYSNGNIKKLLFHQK

Experiment [2] deals with Bile acid receptor (Homo sapiens) (UniProt Q96RI1). Description: ATG_FXR_TRANS: Attagene TRANS-FACTORIAL HepG2 Assay for Farnesoid X Receptor (FXR) (AID 2282979; active = hit-call score of the fitted dose curve at least 0.9, where 1 is the maximum;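 note: hits raise reporter mRNA above DMSO so AC50 marks FXR activation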). The note with it: HepG2 Attagene TRANS FXR-GAL4 reporter transcription. Summed up: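 Chimeric FXR-GAL4 activity in transiently transfected human HepG2 liver cells is scored as induction of reporter mRNA after 24 h of dosing. Detection uses RT-PCR with fluorescent labelling and capillary electrophoresis, with DMSO serving as baseline.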
Chain of Bile acid receptor (Homo sapiens) (Q96RI1 whole entry, looked up, the tested form may be a part): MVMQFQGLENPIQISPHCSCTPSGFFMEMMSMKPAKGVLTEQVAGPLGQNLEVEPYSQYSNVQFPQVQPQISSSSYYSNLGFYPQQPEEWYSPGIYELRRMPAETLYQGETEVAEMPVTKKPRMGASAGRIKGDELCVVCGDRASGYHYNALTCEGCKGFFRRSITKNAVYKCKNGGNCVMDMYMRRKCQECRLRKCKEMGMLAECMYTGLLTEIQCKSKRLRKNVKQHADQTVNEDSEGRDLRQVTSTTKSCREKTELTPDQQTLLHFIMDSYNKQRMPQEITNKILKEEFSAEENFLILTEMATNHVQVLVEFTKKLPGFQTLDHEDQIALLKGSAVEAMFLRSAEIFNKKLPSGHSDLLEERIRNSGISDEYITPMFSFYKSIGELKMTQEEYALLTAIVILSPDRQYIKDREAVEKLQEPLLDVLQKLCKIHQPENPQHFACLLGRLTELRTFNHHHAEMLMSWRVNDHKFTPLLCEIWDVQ

In experiment [3] the target is Oxysterols receptor LXR-alpha (Homo sapiens) (UniProt Q13133). Description: ATG_LXRa_TRANS: Attagene TRANS-FACTORIAL HepG2 Assay for human Liver X Receptor alpha (LXRa) (AID 2282980; active = hit-call score of the fitted dose curve at least 0.9, where 1 is the maximum). The note with it: HepG2 Attagene TRANS reporter, LXRa transactivation. Summed up: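 Transient HepG2 transfectants, 24 h dosing, RT-PCR/CE mRNA reporter quantitation; gain-of-signal vs DMSO.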
Chain of Oxysterols receptor LXR-alpha (Homo sapiens) (Q13133 whole entry, looked up): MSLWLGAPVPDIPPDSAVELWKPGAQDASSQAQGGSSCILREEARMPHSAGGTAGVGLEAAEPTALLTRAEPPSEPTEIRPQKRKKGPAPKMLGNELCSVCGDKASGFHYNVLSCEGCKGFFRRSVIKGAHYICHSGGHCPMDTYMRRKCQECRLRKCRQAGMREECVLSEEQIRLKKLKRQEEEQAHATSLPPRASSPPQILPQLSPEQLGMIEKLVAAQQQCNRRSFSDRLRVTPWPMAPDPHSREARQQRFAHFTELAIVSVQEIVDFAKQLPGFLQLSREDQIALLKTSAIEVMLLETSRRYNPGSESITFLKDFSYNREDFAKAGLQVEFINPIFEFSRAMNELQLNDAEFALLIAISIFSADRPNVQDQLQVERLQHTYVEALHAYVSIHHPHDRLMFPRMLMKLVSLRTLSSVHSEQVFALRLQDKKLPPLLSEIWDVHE

Experiment [4] concerns the target Oxysterols receptor LXR-beta (Homo sapiens) (UniProt P55055). Description: ATG_LXRb_TRANS: Attagene TRANS-FACTORIAL HepG2 Assay for human Liver X Receptor beta (LXRb) (AID 2282981; active = hit-call score of the fitted dose curve at least 0.9, where 1 is the maximum). The note with it: HepG2 Attagene TRANS GAL4-LXRb reporter, mRNA. Summed up:
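HepG2 cells transiently transfected with multiple reporter transcription units carrying chimeric NR-Gal4 proteins acting on GAL4-UAS reporters; compound exposure 24 h. Reporter mRNA quantified by RT-PCR, 6-FAM labelling, HpaI digestion and capillary electrophoresis; gain of signal versus DMSO.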

Experiment [5] deals with Hepatocyte nuclear factor 4-alpha (Homo sapiens) (UniProt P41235). Description: ATG_HNF4a_TRANS: Attagene TRANS-FACTORIAL HepG2 Assay for human Hepatocyte Nuclear Factor 4 alpha (HNF4a) (AID 2282982; active = hit-call score of the fitted dose curve at least 0.9, where 1 is the maximum). The note with it: HepG2 HNF4a transactivation reporter, mRNA readout. Summed up: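 HepG2 cells transiently transfected with multiplexed GAL4-UAS reporter units responsive to chimeric NR-GAL4 proteins; compound exposure 24 h. Reporter mRNA quantified by RT-PCR, 6-FAM labelling, HpaI digestion and capillary electrophoresis; gain of signal versus DMSO baseline.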
Chain of Hepatocyte nuclear factor 4-alpha (Homo sapiens) (P41235 whole entry, looked up, the tested form may be a part): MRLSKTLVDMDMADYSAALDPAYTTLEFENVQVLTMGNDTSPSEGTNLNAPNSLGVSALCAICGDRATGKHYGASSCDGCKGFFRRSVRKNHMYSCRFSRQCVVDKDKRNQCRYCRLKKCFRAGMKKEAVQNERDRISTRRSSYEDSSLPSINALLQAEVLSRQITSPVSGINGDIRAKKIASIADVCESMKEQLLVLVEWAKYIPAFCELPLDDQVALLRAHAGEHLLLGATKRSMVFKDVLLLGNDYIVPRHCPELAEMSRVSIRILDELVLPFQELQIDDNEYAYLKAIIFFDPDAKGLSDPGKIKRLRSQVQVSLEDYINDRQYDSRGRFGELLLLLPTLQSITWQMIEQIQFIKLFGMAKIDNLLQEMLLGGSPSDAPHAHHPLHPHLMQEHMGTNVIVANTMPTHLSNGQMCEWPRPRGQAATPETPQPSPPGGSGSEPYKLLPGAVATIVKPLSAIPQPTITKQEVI

Experiment [6] is described as follows: ATG_M_06_TRANS: Attagene TRANS-FACTORIAL HepG2 Assay for M06 Transcription Factor (Internal Marker) (AID 2282983; active = hit-call score of the fitted dose curve at least 0.9, where 1 is the maximum). The note with it: HepG2 Attagene TRANS M06 internal marker reporter. The procedure, abridged: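 Measured by capillary electrophoresis of fluorescently labelled RT-PCR products, this endpoint reflects reporter mRNA in HepG2 cells harbouring exogenous NR-GAL4 reporter constructs after 24 h exposure, with DMSO as baseline.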

Experiment [7] in a line: ATG_M_32_TRANS: Attagene TRANS-FACTORIAL HepG2 Assay for M32 Transcription Factor (Internal Marker) (AID 2282984; active = hit-call score of the fitted dose curve at least 0.9, where 1 is the maximum). The note with it: HepG2 Attagene TRANS M32 internal marker reporter. The procedure, abridged:
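HepG2 cells transiently transfected with multiple GAL4-UAS reporter transcription units, dosed for 24 hours; reporter mRNA quantified by RT-PCR, 6-FAM primer extension, HpaI digestion and capillary electrophoresis. Gain-of-signal fitted versus DMSO baseline; internal background-control marker.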

The target of experiment [8] is Nuclear receptor subfamily 4 group A member 2 (Homo sapiens) (UniProt P43354). Nature of the experiment: ATG_NURR1_TRANS: Attagene TRANS-FACTORIAL HepG2 Assay for human Nuclear Receptor Related Protein 1 (NURR1) (AID 2282985; active = hit-call score of the fitted dose curve at least 0.9, where 1 is the maximum). The note with it: HepG2 Attagene TRANS reporter, mRNA readout. Summed up:
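HepG2 cells transiently transfected with GAL4-UAS reporter units and chimeric NR-Gal4 constructs; chemical exposure 24 h. Reporter mRNA quantified by RT-PCR, fluorescent labelling and capillary electrophoresis; gain of signal fitted relative to DMSO baseline.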

Experiment [9] concerns the target Transcriptional activator Myb (Homo sapiens) (UniProt P10242). Nature of the experiment: ATG_Myb_CIS: Attagene CIS-FACTORIAL HepG2 Assay for human Myeloblastosis (Myb) Proto-Oncogene Transcription Factor (AID 2282986). The note with it: HepG2 Attagene CIS-FACTORIAL Myb reporter transcription; actives raise or lower the signal. Summed up:
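Reporter transcript levels, quantified by fluorescent RT-PCR and capillary electrophoresis, serve as the read-out. Transfected HepG2 cells carrying cis-promoter reporter units are dosed for 24 hours, and curves are fitted bidirectionally against DMSO controls.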

The target of experiment [10] is Nuclear respiratory factor 1 (Homo sapiens) (UniProt Q16656). Nature of the experiment: ATG_NRF1_CIS: Attagene CIS-FACTORIAL HepG2 Assay for human Nuclear Respiratory Factor 1 (NRF1) Orphan Gene (AID 2282987). The note with it: HepG2 NRF1 cis-element reporter, Attagene multiplex; actives raise or lower the signal. Summed up: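 Multiplexed cis-reporter assay, HepG2 cells, 24 h treatment. Total RNA → oligo(dT) RT → PCR with reporter-specific primers → 6-FAM primer extension → HpaI cut → CE. Bidirectional fit vs DMSO.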
Chain of Nuclear respiratory factor 1 (Homo sapiens) (Q16656 whole entry, looked up): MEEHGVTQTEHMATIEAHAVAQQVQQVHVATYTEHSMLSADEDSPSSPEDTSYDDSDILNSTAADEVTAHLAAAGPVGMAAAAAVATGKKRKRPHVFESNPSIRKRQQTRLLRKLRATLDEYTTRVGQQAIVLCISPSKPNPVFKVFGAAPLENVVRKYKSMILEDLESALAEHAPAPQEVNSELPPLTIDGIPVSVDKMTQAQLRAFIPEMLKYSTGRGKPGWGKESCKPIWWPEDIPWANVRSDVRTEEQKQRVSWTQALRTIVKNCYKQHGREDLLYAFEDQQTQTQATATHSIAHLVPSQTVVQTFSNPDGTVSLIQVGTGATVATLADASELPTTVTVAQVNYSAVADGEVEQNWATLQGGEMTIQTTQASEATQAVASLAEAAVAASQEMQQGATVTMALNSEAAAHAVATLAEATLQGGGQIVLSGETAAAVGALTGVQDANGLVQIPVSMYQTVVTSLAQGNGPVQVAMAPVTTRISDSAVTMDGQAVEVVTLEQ

Experiment [11] concerns the target Myc proto-oncogene protein (Homo sapiens) (UniProt P01106). Nature of the experiment: ATG_Myc_CIS: Attagene CIS-FACTORIAL HepG2 Assay for human Myelocytomatosis (Myc) Proto-Oncogene Transcription Factor (AID 2282990). The note with it: HepG2, Attagene cis-reporter transcription factor activity; actives raise or lower the signal. The procedure, abridged:
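Multiplexed cis-reporter transcription in HepG2 cells after 24 h chemical treatment. Reporter mRNA measured by RT-PCR and capillary electrophoresis fluorescence; activity fitted bidirectionally against DMSO control.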

A short description of experiment [12]: ATG_NRF2_ARE_CIS: Attagene CIS-FACTORIAL HepG2 Assay for human Nuclear Factor Erythroid 2 Related Factor 2 (NFR2) response to Antioxidant Response Elements (ARE) (AID 2282992). The note with it: HepG2 Attagene ARE/NRF2 reporter, transcription factor activity; actives raise or lower the signal. The procedure, abridged:
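Cis-factorial assay: transfected HepG2 reporter library, 24 h dosing, mRNA readout via RT-PCR/CE; DMSO-referenced bidirectional analysis.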

A short description of experiment [13]: ATG_Oct_MLP_CIS: Attagene CIS-FACTORIAL HepG2 Assay for human Octamer-Binding Transcription Factor (Oct) (AID 2282993). The note with it: HepG2 Attagene cis-factorial Oct reporter, mRNA; actives raise or lower the signal. Summed up:
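Using HepG2 cells bearing transfected cis-reporter constructs, mRNA induction was read after 24 h by fluorescent RT-PCR and capillary electrophoresis, with DMSO defining baseline for gain- or loss-of-signal fits.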

Experiment [14] deals with Cellular tumor antigen p53 (Homo sapiens) (UniProt P04637). Description: ATG_p53_CIS: Attagene CIS-FACTORIAL HepG2 Assay for human p53 Transcription Factor (AID 2282994). The note with it: HepG2 p53 cis-element reporter, Attagene mRNA; actives raise or lower the signal. Summed up:
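Using HepG2 hepatoma cells carrying cis-acting multiplexed reporters, mRNA induction is detected after a 24 h exposure. Gain- and loss-of-signal responses are fitted relative to DMSO-treated cells.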

Experiment [15] can be described thus: BSK_3C_TissueFactor: BioMAP Diversity Plus: 3C Assay for Tissue Factor Biomarker Activity (AID 2282997). The note with it: BioMAP 3C HUVEC, tissue factor biomarker readout; actives raise or lower the signal. Summed up: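 Values derive from bidirectional curve fitting against DMSO of Tissue Factor ELISA signals, taken 24 h after dosing primary human umbilical vein endothelial cells.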

The nature of experiment [16]: BSK_3C_uPAR: BioMAP Diversity Plus: 3C Assay for Urokinase-type plasminogen activator receptor (uPAR) Biomarker Activity (AID 2282998). The note with it: BioMAP 3C HUVEC, uPAR biomarker ELISA; actives raise or lower the signal. Summed up:
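In this endothelial cell-based assay, human umbilical vein primary cells were treated with chemicals and harvested at 24 h. uPAR was quantified using ELISA, with gains or losses fitted relative to DMSO controls.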
Background: An ELISA detects its analyte on a solid surface through an enzyme-linked reagent.

Experiment [17] in a line: BSK_3C_VCAM1: BioMAP Diversity Plus: 3C Assay for Vascular cell adhesion molecule 1 (VCAM1) Biomarker Activity (AID 2282999). The note with it: BioMAP 3C HUVEC, VCAM1 ELISA, cytokine-stimulated; actives raise or lower the signal. Summed up:
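Human umbilical vein endothelial cells were dosed with compound for 24 h, after which cell-surface VCAM-1 was quantified by ELISA. Bidirectional curve fitting used DMSO as negative control and activity baseline.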

The nature of experiment [18]: BSK_4H_Eotaxin3: BioMAP Diversity Plus: 4H Assay for Eotaxin 3 Biomarker Activity (AID 2283000).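 Note: CCL26 protein level quantified by ELISA in parallel with SRB cytotoxicity check.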 The note with it: primary human endothelial cells (HUVEC); actives raise or lower the signal. The procedure, abridged:
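Endothelial primary cells (human umbilical vein) exposed to compound for 24 h. ELISA detection of Eotaxin-3.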

Experiment [19] can be described thus: ATG_NF_kB_CIS: Attagene CIS-FACTORIAL HepG2 Assay for human Nuclear Factor Kappa B (NF-kB) (AID 2282991). The note with it: HepG2 Attagene cis-factorial NF-kB reporter mRNA; actives raise or lower the signal. Summed up:
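Transient MRTU transfection of human HepG2 liver cells → 24 h chemical exposure → total RNA, oligo(dT) RT → PCR, 6-FAM primer extension, HpaI digest 2 h 37 C → CE fragment analysis. Bidirectional fitting, DMSO negative control.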

Experiment [20] is described as follows: ATG_NFI_CIS: Attagene CIS-FACTORIAL HepG2 Assay for human Nuclear Factor I (NFI) (AID 2282989). The note with it: HepG2 cis-regulatory reporter, NFI response element transcription; actives raise or lower the signal. Summed up: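 Transfected HepG2 liver cells, exposed 24 h, supplied total RNA for oligo(dT) reverse transcription and reporter-specific PCR. Labelled, HpaI-cut fragments were sized by capillary electrophoresis; DMSO set the baseline for bidirectional fitting.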

From PubChem BioAssay (EPA / NIEHS) come the findings set out here.

Records with an inconclusive call do not appear. Active and inactive are the calls of the source. Rule for the calls, unless noted: active = hit-call score of the fitted dose curve at least 0.9, where 1 is the maximum; inactive = score below 0.9.

Chain of Transcriptional activator Myb (Homo sapiens) (P10242 whole entry, looked up): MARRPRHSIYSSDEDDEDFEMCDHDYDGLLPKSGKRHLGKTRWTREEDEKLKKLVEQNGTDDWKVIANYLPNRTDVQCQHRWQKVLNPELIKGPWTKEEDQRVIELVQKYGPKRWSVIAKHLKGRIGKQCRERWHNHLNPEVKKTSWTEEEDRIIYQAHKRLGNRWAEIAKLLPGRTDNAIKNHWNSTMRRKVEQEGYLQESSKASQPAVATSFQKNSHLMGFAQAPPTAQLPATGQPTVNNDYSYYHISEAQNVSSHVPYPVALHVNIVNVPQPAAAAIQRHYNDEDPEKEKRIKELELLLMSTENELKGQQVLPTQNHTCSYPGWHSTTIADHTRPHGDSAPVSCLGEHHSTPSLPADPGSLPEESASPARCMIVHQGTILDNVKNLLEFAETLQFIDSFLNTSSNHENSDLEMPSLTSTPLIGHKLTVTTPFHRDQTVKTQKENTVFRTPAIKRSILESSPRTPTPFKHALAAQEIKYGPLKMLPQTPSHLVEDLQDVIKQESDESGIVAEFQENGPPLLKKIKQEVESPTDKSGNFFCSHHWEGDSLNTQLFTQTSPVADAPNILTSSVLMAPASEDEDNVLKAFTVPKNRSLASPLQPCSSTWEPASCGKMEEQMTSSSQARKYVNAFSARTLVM
Chain of Myc proto-oncogene protein (Homo sapiens) (P01106 whole entry, looked up): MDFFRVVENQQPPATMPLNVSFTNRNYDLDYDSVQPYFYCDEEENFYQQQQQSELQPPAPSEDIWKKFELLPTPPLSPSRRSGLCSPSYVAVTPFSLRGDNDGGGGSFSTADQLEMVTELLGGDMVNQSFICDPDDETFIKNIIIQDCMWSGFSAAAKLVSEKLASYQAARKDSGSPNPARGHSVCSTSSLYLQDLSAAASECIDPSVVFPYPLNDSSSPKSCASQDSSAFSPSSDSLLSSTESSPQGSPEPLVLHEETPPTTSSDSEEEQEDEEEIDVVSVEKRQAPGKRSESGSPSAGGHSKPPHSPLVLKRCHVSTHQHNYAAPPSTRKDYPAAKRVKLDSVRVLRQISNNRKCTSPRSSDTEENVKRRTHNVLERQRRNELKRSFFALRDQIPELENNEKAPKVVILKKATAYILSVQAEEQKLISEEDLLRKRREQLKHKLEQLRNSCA
Chain of Cellular tumor antigen p53 (Homo sapiens) (P04637 whole entry, looked up): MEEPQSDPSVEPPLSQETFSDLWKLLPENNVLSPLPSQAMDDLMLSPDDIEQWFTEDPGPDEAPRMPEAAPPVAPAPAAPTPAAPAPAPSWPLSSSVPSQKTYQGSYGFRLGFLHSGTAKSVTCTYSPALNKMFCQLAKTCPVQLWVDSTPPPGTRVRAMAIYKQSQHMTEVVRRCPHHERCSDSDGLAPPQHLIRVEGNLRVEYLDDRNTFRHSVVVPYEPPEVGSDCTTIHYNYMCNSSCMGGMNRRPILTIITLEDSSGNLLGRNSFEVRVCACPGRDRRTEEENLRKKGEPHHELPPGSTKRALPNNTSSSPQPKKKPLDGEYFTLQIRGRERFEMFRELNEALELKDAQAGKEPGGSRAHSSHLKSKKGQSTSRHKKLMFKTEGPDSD
Chain of Oxysterols receptor LXR-beta (Homo sapiens) (P55055 whole entry, looked up, the tested form may be a part): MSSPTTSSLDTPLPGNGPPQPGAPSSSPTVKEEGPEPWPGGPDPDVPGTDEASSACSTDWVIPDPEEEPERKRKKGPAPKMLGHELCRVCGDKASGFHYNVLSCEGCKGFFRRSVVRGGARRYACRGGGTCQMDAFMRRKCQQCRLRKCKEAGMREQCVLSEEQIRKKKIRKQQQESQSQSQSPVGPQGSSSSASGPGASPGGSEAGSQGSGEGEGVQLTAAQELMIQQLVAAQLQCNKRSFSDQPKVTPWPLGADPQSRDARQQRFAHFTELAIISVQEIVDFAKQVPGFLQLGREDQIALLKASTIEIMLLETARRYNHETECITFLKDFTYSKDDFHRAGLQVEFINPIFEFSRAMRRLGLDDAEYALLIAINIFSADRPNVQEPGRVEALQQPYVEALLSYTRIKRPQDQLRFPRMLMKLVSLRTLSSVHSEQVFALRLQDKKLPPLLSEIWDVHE

In the case of `COC(=O)c1ccc(C)cc1`, the compound was classed as inactive in experiment [1], in [2], in experiment [3], in [4], in experiment [5] and in experiment [6]. The compound was classed as inactive in [7], in [8], in experiment [9], in experiment [10], in [11] and in experiment [12]. Moreover, the result in experiment [13], in [14], in experiment [15], in experiment [16], in experiment [17] and in [18] was inactive.
Take `CCC(O)CO` (configuration not stated): the result in experiment [1], in experiment [2], in experiment [3], in experiment [5], in [7] and in [9] was inactive. In addition, the compound was classed as inactive in experiment [10], in [11], in [19], in [12], in [13] and in experiment [14].
As for `CC(CCO)CCc1ccccc1` (configuration not stated), the outcome in experiment [1], in experiment [2], in experiment [6], in [7], in [8] and in [9] was inactive. For the same compound, the result in experiment [10], in [20], in experiment [11], in experiment [19], in experiment [12] and in [13] was inactive. The compound was called inactive in experiment [14].
One may read the AC50 as the concentration at which the activity in the assay is half-maximal. As to `CC1=CCC2C(C1)C2(C)C` (configuration not stated), the outcome in experiment [1], in [2], in experiment [3], in experiment [5], in experiment [6] and in [7] was inactive. The compound was classed as inactive in [9], in experiment [20], in experiment [11] and in [13]. Besides, the AC50 in experiment [19] is 49.1 µM (active); in experiment [12], 48.8 µM (active).
As for `CCCCNC(=O)NS(=O)(=O)c1ccc(C)cc1`, the result in experiment [1], in experiment [2], in experiment [4], in experiment [7], in experiment [8] and in experiment [9] was inactive. Moreover, the compound was classed as inactive in experiment [10], in [20], in experiment [11], in experiment [12], in [13] and in [14].
Turning to `CN(C)CCCN`, the compound was classed as inactive in [1], in experiment [2], in [5], in experiment [6], in [7] and in [9]. Besides, the call in [10], in [20], in experiment [11], in experiment [19], in experiment [12] and in experiment [13] was inactive. Moreover, in experiment [14], the call was inactive.
With `COc1cc2ncnc(Nc3cccc(Cl)c3)c2cc1OC`, the compound was classed as inactive in experiment [1], in experiment [2], in [3], in [4], in [5] and in experiment [6]. Further, the compound was called inactive in experiment [7], in experiment [9], in experiment [10], in [20], in [11] and in experiment [12]. For the same compound, the half-maximal activity concentration (AC50) was 40.8 µM (active) in [19], 25 µM (active) in experiment [13] and 1.57 µM (active) in experiment [14].
Regarding `COc1cc(C(C)(C)C)c(O)c(C(C)(C)C)c1`, the compound was classed as inactive in [1], in experiment [2], in experiment [3], in experiment [4], in experiment [6] and in [8]. For the same compound, the result in experiment [9], in experiment [10], in [20], in [11], in experiment [19] and in experiment [12] was inactive.
With `O=C(Nc1ccccc1)c1cc([N+](=O)[O-])ccc1Cl`, the call in experiment [1], in experiment [2], in experiment [3], in experiment [4], in [6] and in [7] was inactive. Moreover, the compound was classed as inactive in experiment [8], in experiment [9], in [10], in experiment [20], in experiment [11] and in experiment [19]. Further, in experiment [13], the compound was classed as inactive. Also, the AC50 in experiment [12] is 34.6 µM (active); in experiment [14], 68.6 µM (active).
